Measured values reported in the supplement of paper PMC11732987, “Enantioselective OTUD7B fragment discovery through chemoproteomics screening and high-throughput optimisation” (Communications Chemistry, 2025).

How the values were obtained:
Experiment in all cases: log2 ratio of Biotin-Ahx-Ub-VS probe labelling (fragment/DMSO); higher = less target engagement (more negative = stronger competition), active = hit call of the paper (q ≤ 0.05, log2 ratio ≤ -1)
Details in all cases: compound concentration: 200 uM; treatment time: 3 h
USP9X = USP9X (UniProt Q93008)
How it was run: (§1)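 HEK293T lysate, 495 µg per sample in Tris/CHAPS/IGEPAL buffer with protease inhibitors, was treated in triplicate with fragment at 200 µM or vehicle for 3 h and then with Biotin-Ahx-Ub-VS at 0.5 µM final for 1 h. Labelled DUBs were NeutrAvidin-enriched, digested with LysC and trypsin, and run by diaPASEF LC-MS/MS. Spectronaut label-free quantities were global-median-normalised, and values are average log2 fragment/vehicle ratios by unpaired t-test on proteins with ≥2 unique peptides.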

UniProt O00487 = molecular target: UniProt O00487
How it was run: as §1

UniProt O00507 = molecular target: UniProt O00507
How it was run: as §1

UniProt P51784 = molecular target: UniProt P51784
How it was run: as §1

UniProt Q5T2D3 = molecular target: T1, UniProt Q5T2D3
T1 sequence (whole entry): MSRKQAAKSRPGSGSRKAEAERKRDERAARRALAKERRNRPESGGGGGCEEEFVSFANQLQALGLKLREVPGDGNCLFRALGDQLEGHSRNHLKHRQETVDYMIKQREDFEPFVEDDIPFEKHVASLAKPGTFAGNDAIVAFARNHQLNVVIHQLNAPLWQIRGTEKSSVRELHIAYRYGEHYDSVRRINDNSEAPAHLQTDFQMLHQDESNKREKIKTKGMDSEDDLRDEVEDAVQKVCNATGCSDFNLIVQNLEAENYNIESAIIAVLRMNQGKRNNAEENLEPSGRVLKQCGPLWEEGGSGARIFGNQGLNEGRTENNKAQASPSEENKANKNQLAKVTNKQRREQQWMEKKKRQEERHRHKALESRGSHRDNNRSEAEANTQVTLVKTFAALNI
How it was run: as §1

UniProt Q8TE49 = molecular target: T2, UniProt Q8TE49
T2 sequence (whole entry): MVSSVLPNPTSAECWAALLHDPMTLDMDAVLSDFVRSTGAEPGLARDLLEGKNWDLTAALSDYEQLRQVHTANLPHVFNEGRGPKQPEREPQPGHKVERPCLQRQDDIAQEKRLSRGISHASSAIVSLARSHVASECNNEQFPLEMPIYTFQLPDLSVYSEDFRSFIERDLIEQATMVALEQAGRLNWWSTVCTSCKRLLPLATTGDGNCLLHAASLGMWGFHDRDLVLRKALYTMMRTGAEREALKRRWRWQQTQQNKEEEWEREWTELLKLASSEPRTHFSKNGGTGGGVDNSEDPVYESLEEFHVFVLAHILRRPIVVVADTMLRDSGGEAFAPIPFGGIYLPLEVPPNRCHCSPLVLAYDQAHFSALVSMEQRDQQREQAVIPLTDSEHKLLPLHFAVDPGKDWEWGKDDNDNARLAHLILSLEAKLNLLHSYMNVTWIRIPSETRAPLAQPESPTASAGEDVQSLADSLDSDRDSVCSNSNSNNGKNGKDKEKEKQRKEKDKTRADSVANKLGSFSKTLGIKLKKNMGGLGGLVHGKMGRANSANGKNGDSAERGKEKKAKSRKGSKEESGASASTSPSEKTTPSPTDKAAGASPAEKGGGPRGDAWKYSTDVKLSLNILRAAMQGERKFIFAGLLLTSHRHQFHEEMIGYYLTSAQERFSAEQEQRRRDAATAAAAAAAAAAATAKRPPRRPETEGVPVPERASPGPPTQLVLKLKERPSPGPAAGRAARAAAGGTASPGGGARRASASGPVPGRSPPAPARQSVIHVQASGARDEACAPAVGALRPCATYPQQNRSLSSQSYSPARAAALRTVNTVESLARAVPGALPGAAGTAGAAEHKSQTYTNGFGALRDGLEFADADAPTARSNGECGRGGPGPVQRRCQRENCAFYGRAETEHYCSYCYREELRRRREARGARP
How it was run: as §1

UniProt Q9P2H5 = molecular target: T3, UniProt Q9P2H5
T3 sequence (whole entry): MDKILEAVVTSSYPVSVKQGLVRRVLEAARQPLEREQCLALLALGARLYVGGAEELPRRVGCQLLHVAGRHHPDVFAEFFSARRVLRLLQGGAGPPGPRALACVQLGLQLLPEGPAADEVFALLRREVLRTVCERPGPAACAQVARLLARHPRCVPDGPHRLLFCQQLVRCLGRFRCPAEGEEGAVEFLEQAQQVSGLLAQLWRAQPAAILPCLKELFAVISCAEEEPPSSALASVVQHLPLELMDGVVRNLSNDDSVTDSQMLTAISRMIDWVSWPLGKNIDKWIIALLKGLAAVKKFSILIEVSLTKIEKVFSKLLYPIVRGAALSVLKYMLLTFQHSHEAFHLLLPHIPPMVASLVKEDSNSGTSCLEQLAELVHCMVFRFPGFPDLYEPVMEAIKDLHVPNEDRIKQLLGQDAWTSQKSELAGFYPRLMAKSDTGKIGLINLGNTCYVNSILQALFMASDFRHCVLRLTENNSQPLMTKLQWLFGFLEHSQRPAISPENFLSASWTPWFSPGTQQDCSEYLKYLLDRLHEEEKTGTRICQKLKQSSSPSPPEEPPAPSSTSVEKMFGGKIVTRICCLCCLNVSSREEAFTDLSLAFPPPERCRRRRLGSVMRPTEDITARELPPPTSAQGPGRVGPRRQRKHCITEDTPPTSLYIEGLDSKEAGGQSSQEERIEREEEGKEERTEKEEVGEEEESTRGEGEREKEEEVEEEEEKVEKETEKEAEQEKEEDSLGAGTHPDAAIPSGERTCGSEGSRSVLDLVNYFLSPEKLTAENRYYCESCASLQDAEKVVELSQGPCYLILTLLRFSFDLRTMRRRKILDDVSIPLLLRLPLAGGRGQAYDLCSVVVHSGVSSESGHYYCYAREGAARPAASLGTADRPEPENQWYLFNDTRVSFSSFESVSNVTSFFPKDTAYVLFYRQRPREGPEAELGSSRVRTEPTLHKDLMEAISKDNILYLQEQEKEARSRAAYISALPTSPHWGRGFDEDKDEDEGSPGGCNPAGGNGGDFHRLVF
How it was run: as §1

UniProt Q9UGI0 = molecular target: T4, UniProt Q9UGI0
T4 sequence (whole entry): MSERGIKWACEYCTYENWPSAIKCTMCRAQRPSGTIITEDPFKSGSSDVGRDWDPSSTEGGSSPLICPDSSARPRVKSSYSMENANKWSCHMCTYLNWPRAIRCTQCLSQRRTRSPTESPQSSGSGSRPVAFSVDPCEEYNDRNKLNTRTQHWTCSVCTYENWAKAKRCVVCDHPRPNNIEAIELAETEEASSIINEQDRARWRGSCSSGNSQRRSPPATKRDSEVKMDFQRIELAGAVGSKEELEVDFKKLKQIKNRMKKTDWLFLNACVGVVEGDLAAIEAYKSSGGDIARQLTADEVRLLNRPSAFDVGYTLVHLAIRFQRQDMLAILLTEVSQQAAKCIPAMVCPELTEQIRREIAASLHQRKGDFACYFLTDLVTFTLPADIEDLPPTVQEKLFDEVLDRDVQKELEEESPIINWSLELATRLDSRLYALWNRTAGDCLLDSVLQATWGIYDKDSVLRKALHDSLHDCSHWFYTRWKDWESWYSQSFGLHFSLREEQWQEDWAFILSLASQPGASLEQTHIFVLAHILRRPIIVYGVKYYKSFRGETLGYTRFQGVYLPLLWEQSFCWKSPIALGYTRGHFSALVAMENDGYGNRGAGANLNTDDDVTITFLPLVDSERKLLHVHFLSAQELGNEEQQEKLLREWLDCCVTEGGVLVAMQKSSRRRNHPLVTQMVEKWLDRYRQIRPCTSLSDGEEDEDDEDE
How it was run: as §1

YOD1 = molecular target: T5, YOD1 (UniProt Q5VVQ6)
T5 sequence (whole entry): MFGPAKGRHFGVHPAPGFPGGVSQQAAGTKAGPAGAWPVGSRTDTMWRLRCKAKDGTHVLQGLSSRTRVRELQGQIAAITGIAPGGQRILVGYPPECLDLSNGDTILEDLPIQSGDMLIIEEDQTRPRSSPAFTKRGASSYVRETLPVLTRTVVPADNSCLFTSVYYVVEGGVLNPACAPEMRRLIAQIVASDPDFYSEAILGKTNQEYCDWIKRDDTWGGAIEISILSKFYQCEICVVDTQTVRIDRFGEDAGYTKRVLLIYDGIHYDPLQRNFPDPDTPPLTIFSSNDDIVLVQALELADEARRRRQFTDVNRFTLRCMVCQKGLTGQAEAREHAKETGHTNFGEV
How it was run: as §1

Measured: log2 ratio of Biotin-Ahx-Ub-VS probe labelling

Sequence of UniProt O00507 (O00507 whole entry): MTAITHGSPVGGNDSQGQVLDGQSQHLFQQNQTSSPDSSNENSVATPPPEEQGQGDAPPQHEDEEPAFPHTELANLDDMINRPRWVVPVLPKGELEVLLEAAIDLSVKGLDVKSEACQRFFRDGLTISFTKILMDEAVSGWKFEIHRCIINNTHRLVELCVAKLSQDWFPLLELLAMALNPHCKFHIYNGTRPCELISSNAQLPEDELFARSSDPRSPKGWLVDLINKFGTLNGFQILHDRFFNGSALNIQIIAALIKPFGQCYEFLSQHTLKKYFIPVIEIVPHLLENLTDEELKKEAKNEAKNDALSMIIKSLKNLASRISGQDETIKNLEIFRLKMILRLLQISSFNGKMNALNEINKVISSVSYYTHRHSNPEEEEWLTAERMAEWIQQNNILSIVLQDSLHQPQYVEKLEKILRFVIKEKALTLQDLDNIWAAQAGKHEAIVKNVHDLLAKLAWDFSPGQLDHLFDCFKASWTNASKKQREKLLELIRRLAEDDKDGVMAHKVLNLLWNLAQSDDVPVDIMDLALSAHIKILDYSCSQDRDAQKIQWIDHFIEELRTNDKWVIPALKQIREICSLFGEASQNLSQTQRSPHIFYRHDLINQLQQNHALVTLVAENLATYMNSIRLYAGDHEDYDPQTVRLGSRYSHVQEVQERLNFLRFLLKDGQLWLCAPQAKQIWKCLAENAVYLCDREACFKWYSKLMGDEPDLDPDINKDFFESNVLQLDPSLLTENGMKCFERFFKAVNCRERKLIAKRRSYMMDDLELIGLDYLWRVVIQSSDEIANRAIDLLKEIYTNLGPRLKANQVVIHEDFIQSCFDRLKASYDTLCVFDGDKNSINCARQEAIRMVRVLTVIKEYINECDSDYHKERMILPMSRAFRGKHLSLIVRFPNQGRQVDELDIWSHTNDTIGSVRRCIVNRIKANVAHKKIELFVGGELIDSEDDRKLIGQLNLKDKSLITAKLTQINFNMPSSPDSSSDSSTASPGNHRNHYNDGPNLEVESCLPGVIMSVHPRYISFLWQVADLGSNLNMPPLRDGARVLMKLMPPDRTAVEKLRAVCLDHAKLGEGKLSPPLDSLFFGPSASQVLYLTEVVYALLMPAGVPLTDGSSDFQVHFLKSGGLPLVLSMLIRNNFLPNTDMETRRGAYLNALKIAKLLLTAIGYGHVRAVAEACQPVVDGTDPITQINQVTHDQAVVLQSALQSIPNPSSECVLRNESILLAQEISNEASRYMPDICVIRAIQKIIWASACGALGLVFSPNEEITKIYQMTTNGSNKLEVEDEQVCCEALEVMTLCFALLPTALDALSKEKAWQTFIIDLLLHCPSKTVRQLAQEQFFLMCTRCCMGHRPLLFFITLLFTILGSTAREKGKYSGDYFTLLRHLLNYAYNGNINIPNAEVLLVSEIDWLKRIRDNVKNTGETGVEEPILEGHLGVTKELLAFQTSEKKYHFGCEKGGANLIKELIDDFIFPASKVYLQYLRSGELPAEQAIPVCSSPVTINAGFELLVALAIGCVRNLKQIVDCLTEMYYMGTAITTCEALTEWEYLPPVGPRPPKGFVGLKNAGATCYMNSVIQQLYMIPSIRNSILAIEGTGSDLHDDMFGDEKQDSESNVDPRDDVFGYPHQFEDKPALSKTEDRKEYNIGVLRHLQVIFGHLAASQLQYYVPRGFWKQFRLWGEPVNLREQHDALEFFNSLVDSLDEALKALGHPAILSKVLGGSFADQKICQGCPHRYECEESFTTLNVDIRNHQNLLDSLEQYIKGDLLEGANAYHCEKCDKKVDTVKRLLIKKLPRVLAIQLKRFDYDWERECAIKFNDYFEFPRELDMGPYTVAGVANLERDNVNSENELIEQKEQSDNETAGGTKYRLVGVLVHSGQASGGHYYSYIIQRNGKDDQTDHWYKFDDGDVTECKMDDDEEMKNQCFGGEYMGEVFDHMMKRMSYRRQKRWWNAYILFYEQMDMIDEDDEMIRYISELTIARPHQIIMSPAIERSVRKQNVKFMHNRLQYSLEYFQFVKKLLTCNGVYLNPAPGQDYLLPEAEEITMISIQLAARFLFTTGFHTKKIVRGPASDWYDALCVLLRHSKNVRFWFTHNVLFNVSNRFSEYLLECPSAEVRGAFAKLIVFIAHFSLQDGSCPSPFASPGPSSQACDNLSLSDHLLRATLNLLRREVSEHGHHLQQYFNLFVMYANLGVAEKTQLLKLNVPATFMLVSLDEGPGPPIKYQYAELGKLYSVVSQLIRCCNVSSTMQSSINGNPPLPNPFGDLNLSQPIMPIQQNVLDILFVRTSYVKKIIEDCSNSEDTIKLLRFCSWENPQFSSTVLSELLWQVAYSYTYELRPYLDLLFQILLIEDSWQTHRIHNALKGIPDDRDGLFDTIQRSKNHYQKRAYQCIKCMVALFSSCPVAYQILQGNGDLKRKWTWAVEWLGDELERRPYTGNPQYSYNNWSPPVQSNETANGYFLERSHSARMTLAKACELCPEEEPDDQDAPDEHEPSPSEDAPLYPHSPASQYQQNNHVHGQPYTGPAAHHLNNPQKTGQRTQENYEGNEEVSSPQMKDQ
Sequence of UniProt O00487 (O00487 whole entry): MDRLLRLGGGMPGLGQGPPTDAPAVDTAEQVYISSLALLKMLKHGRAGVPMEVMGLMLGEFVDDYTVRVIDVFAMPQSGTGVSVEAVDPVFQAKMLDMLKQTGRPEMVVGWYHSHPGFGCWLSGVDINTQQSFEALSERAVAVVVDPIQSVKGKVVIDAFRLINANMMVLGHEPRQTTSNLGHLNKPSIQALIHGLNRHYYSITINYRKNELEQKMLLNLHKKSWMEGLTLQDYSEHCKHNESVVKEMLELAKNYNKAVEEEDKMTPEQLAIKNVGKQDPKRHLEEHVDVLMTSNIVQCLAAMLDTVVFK
Sequence of UniProt P51784 (P51784 whole entry): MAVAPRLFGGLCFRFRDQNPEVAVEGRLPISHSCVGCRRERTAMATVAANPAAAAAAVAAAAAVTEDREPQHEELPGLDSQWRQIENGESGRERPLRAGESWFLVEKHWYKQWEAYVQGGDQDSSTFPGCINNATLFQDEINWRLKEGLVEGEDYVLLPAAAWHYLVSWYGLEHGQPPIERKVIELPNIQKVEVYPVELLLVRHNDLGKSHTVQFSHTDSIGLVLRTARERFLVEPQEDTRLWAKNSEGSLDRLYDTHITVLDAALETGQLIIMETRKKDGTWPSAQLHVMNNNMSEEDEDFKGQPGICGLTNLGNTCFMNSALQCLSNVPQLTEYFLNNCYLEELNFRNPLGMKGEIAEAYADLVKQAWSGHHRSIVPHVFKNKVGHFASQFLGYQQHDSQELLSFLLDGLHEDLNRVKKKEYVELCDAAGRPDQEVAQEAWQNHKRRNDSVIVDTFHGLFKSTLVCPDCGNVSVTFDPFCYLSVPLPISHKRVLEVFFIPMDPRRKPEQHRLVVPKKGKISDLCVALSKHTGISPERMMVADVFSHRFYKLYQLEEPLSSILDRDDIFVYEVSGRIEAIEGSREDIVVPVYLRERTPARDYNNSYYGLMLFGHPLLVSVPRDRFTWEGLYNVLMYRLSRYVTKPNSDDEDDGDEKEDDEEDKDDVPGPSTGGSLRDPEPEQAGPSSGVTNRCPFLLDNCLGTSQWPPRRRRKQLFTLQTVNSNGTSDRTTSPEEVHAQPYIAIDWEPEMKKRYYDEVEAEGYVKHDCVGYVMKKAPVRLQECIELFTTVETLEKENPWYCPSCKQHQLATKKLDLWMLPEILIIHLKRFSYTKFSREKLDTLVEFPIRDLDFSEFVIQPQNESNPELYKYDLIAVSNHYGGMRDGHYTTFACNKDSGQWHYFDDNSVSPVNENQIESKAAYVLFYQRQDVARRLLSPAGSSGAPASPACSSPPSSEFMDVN

Cc1ccc(CC(CO)CNC(=O)CCl)cc1 (centres undefined)
inactive: USP9X -0.363 | UniProt O00487 -0.242 | UniProt O00507 -0.3 | UniProt P51784 -0.172 | UniProt Q5T2D3 -0.293 | UniProt Q8TE49 -0.933 | UniProt Q9P2H5 -0.149 | UniProt Q9UGI0 -0.929 | YOD1 -0.164
